Experimental data: ChEMBL document CHEMBL4513216, “Probing the Open Global Health Chemical Diversity Library for Multistage-Active Starting Points for Next-Generation Antimalarials” (ACS Infect Dis, 2020)
The campaign covered roughly 69,000 compounds. About 8,600 (12%) showed an effect of 50% or more. This is one part of a sample in which strong results are shown more often than they occur.

system: Plasmodium berghei; assay: Screen against P. berghei liver stage (PbLuc), transformed with Luciferase, at 10uM; format: functional, HepG2; settings: tested at 10 uM

| SMILES | INHIBITION [%] |
| --- | --- |
| CC(NC(=O)NCCCN1CCCC1=O)c1nncn1C (configuration not stated) | -7.31 |
| O=C(O)c1ccn(-c2ccccc2NS(=O)(=O)c2cccc(F)c2)n1 | 30.3 |
| Cc1cc(CN2C[C@@H]3CC[C@H]2CN(Cc2c(C)noc2C)C3)ccc1F | -63.6 |
| CCc1ncc2c(n1)CN(c1nnc(C)c(C)c1C#N)CC2 | -28.7 |
| CC(C)Cn1nc(-c2ccc(C(=O)O)cc2)cc1-c1ccc(F)cc1 | 54.3 |
| CN1C(=O)C2(CCN(C(=O)c3ccccc3)CC2)c2cc(F)ccc21 | 39.4 |
| CC(C)c1ccc(OCCC(=O)N2CCCC(C(N)=O)C2)cc1 (configuration not stated) | 4.18 |
| O=C1COc2ccc(C(=O)NS(=O)(=O)c3ccccc3Cl)cc2N1 | 14.1 |
| CC(C)CNC(=O)CNC(=O)NC(C)COc1ccccc1F (configuration not stated) | -24.5 |
| Cc1nc2ncc3c(=O)n(C)ccc3n2n1 | 0.647 |
| CCCS(=O)(=O)N1CC[C@H]2OCC[C@@]2(c2nnc(C)o2)C1 | 55.5 |
| N#Cc1cc(F)ccc1CN1CCCC1Cn1cccn1 (configuration not stated) | 66.7 |
| CC(c1ccccn1)N(C)Cc1ccc(-n2ccnc2)cc1 (configuration not stated) | 37.6 |
| CN(C)S(=O)(=O)N1C[C@@H]2C[C@H](C(=O)Nc3ccccc3)[C@H](C1)O2 | -22.5 |
| C=c1ncsc1=C1NN=C(C2CCCN2C(=O)c2ccn(CC)n2)O1 (configuration not stated) | 9.535 |
| COc1ncc(C2(O)CCN(Cc3c(F)cccc3F)CC2)c(OC)n1 | 53 |
| CN1CCN([C@@H]2CCN(CC3CCOC3)[C@H]2Cc2cnn(C)c2)CC1 (some centres not stated) | -10.5 |
| CCCNCc1ccc(OCc2ccc3c(c2)OCCO3)cc1 | 25.1 |
| CN1CCN(Cc2cccnc2)C2(CCN(c3ncc(F)cn3)C2)C1=O (configuration not stated) | -8.19 |
| CC/C=C(\C)CN1CCC(CNC(=O)c2ccc(=O)[nH]c2)CC1 | -24.7 |
| O=C1[C@H]2CN(C3CCOCC3)C[C@H]2CN1Cc1cccnc1 | 92 |
| Cc1cccnc1CN1CCOC(Cc2cccc3ccccc23)C1 (configuration not stated) | 42.1 |
| CN(Cc1ccc(F)cc1F)Cc1cc2c(cc1Br)OCCO2 | 52.6 |
| c1cncc(C2COC3(CCN(Cc4cccs4)CC3)C2)c1 (configuration not stated) | 0.618 |
| Cn1cc(NS(=O)(=O)c2ccc3c(c2)CCCC3)ccc1=O | 81.1 |
| COc1cc(C(=O)N(Cc2ccco2)C2CC2)cc(OC)c1OC | 53.4 |

| SMILES | INHIBITION [%] |
| --- | --- |
| CNc1ncc(C(=O)N2CCC(CCc3ccccc3)CC2)cn1 | -25.2 |
| Cc1ccc(N2CC3(COCCN(Cc4ccncc4)C3)OCC2=O)s1 (configuration not stated) | -36 |
| CCCn1nccc1-c1nccnc1CC1CCN(C(C)=O)CC1 | 19.3 |
| O=C1NCC2(CCCN(Cc3ccc(F)cc3)C2)Oc2ccccc21 (configuration not stated) | 46 |
| CC(CNC(=O)c1cccc(C#N)c1)N1CCc2ccccc21 (configuration not stated) | -8.51 |
| CCCC(NC(=O)c1cc(C)ccc1O)c1nnn[nH]1 (configuration not stated) | 34.6 |
| Cc1ccc(Nc2ncnc3c2CCN(CC2CCOC2)CC3)cc1 (configuration not stated) | 29.8 |
| CC(=O)N1CCC2(CC1)COCCN2Cc1ccc(F)cc1 | 34.7 |
| CN(Cc1ccco1)Cc1cncc2c1CCN(c1ncccn1)C2 | 37 |
| Cc1c(C(=O)N2CCCC(n3nnc4cc(F)ccc43)C2)cnn1C (configuration not stated) | 2.71 |
| Cc1noc(CNC(=O)NCC2(C)CCCc3ccccc32)n1 (configuration not stated) | 6.29 |
| O=C(CN1CCCCC1Cn1cncn1)NC1CCN(C2CC2)CC1 (configuration not stated) | 70.1 |
| O=C(CC1CC1)N[C@@H]1CN(c2ncccn2)C[C@@H]2CCCO[C@@H]21 | -29.3 |
| COc1cc(C)cc(C(C(=O)O)N(C)CCN2CCCC2)c1OC (configuration not stated) | 28 |
| Cn1c(=O)c2cc(C(=O)NCCOCC(F)(F)F)ccc2n(C)c1=O | 27.8 |
| COc1ccccc1C(O)CNc1nccc(-c2ccc(C)nc2C)n1 (configuration not stated) | 0.868 |
| CC(C)(C)CNC(=O)c1ccc(C(=O)O)cn1 | 11.3 |
| Cc1ccc(CCC(=O)N2CCCC(c3cc(C(N)=O)[nH]n3)C2)cc1 (configuration not stated) | 48.1 |
| CCc1ccc(C(=O)NC2CCN(c3ccn(C)n3)C2)o1 (configuration not stated) | 62.4 |
| Cc1nc(N)sc1C(=O)N1CCC(C(O)Cc2ccccc2)CC1 (configuration not stated) | 46.7 |
| Cc1nn(C)cc1-c1cc(C(=O)N2CCc3ncc(Cl)cc3C2)on1 | 7.15 |
| O=C1CC2(CCN(S(=O)(=O)c3cccs3)C2)CN1c1cccc(F)c1 (configuration not stated) | -20.8 |
| CN1CCN(C2CCN(CC(O)c3ccccc3)CC2)C1=O (configuration not stated) | 16.715 |
| Cc1cc2ccccc2n1CCC(=O)NCc1ncc[nH]1 | 20.5 |
| CC(C(=O)NCCN1CCCCC1)n1cncn1 (configuration not stated) | -5.07 |
| O=C(N[C@@H]1CN[C@H]2CCCO[C@H]21)c1cnccn1 | 52 |
